Publication PMC4336329 (PLoS ONE, 2015)
The campaign covered roughly 310,000 compounds. About 14,000 (4.5%) showed an effect of 50% or more. Effects have a minus sign here. The full list was thinned out, with strong results kept by preference.

Molecular target: human ether-à-go-go-related gene (hERG) potassium channel (human, UniProt Q12809)
Test: primary screen, population patch clamp on CHO cells stably expressing hERG; higher = less effect of the substance
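Note: peak tail current of the secondary pulse compared with the same well before compound.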

Chain of human ether-à-go-go-related gene (hERG) potassium channel (Q12809 whole entry, looked up): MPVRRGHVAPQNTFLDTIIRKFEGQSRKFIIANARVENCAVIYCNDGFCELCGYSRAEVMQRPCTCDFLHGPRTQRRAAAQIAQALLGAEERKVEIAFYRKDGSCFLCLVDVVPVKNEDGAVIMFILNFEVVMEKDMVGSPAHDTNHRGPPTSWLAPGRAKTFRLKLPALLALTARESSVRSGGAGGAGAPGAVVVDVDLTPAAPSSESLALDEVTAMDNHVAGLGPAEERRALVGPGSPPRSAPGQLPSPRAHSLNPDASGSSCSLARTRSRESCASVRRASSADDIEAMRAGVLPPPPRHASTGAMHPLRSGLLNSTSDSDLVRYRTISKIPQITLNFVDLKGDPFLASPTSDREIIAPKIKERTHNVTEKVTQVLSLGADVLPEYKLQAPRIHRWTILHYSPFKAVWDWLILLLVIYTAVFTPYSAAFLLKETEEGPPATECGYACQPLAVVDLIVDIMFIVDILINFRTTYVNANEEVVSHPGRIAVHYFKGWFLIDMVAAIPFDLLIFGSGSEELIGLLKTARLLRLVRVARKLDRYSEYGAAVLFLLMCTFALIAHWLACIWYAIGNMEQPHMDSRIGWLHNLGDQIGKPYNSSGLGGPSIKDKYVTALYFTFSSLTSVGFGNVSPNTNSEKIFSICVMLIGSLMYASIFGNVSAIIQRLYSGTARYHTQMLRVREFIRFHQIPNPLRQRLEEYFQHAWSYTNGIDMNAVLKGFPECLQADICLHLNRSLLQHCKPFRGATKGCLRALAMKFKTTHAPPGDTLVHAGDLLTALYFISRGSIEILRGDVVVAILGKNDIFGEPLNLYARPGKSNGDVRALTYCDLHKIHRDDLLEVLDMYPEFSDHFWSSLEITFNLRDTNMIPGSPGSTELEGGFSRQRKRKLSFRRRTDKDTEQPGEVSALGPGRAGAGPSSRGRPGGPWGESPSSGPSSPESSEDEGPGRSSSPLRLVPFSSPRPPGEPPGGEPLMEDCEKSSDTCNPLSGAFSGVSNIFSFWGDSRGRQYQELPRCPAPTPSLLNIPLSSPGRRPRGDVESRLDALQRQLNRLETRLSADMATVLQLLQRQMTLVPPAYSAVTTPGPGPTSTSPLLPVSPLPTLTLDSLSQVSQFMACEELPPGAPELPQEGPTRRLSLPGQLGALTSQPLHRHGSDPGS

Going from `CCn1c(COc2ccc(OC)cc2)nc2ccccc21` to `CC(C)Cn1c(SCC(=O)N2CC(=O)Nc3ccccc32)nc2ccccc21`, the “hERG current change (%, negative = inhibition) at 10uM” value rises from -19.8% to 4.27%.

First: Cc1ccccc1NC(=O)C1CCN(C2=NS(=O)(=O)c3ccccc32)CC1
Second: Cc1cccc(-c2ccc(NC(=O)C3CCN(CC4CC4)CC3)cc2)c1
The “hERG current change (%, negative = inhibition) at 10uM” value of the first is higher: -15.2% for the first, -70.9% for the second.

First: COc1cc(CNc2ccccc2)c([N+](=O)[O-])cc1OC.O=C(O)C(=O)O
Second: CCS(=O)(=O)N1CCN(Cc2ccccc2OC)CC1.O=C(O)C(=O)O
The “hERG current change (%, negative = inhibition) at 10uM” value of the first is lower: -3.72% for the first, 11.7% for the second.

Going from `C/C(=C1/SC(N2CCCC2)=NC1=O)c1ccc(Br)cc1` to `C/C(=C1/SC(N2CCOCC2)=NC1=O)c1ccc(Br)cc1`, the “hERG current change (%, negative = inhibition) at 10uM” value rises from -76.7% to 14.8%.

Compared with `C/C(=C1\SC(N2CCOCC2)=NC1=O)c1ccc(C)cc1`, `Cc1ccc(NC(=O)CSc2nc(=O)n(CCN3CCOCC3)c3c2CCCC3)cc1` is lower in “hERG current change (%, negative = inhibition) at 10uM” value: -10.8% for the first, -27.5% for the second.

First: CCCN(CC1CC1)C(=O)CCc1nnc(C(OC)c2ccccc2)o1 (stereo not shown)
Second: CCN(Cc1cnn(C)c1)Cc1nc(C(c2ccccc2)c2ccccc2)no1
The “hERG current change (%, negative = inhibition) at 10uM” value of the first is higher: -4.58% for the first, -18.2% for the second.

Going from `Cc1ccc(OCC(=O)N/N=C2/SCC(=O)N2Cc2ccco2)cc1` to `O=C(COc1ccc(Br)cc1)N/N=C1/SCC(=O)N1Cc1ccco1`, the “hERG current change (%, negative = inhibition) at 10uM” value falls from -28% to -59.8%.

First: Cc1cccc(OCC(=O)N/N=C2/SCC(=O)N2Cc2ccco2)c1
Second: COc1ccc(NC(=S)NC2CC3CCC(C2)N3Cc2ccco2)cc1 (stereo not shown)
The “hERG current change (%, negative = inhibition) at 10uM” value of the first is higher: -25.4% for the first, -30.1% for the second.

Compared with `NS(=O)(=O)c1ccc(CCNC(=O)c2cccc([N+](=O)[O-])c2)cc1`, `CN1/C(=C\C(=O)c2cccc([N+](=O)[O-])c2)Sc2ccccc21` is lower in “hERG current change (%, negative = inhibition) at 10uM” value: 11.2% for the first, 10.8% for the second.

Going from `Cc1cccc(-n2cnc3cc([N+](=O)[O-])ccc32)c1` to `O=[N+]([O-])c1ccc2c(c1)ncn2-c1ccccc1`, the “hERG current change (%, negative = inhibition) at 10uM” value rises from -51.9% to -21.6%.

First: O=C(c1ccc([N+](=O)[O-])cc1[N+](=O)[O-])n1cnc2ccccc21
Second: O=[N+]([O-])c1ccc(-n2cnc3ccccc32)c([N+](=O)[O-])c1
The “hERG current change (%, negative = inhibition) at 10uM” value of the first is higher: -16.4% for the first, -57.8% for the second.

Compared with `O=c1c2ccccc2ncn1-c1ccc([N+](=O)[O-])cc1[N+](=O)[O-]`, `O=c1c2ccccc2ncn1-c1ccc(Br)cc1[N+](=O)[O-]` is lower in “hERG current change (%, negative = inhibition) at 10uM” value: 10.7% for the first, -61.4% for the second.

Compared with `O=[N+]([O-])c1ccccc1-n1cnc2ccccc21`, `O=c1c2ccccc2ncn1-c1ccc(Cl)cc1[N+](=O)[O-]` is higher in “hERG current change (%, negative = inhibition) at 10uM” value: -18.2% for the first, -4.65% for the second.

Going from `Nc1ccc(-n2cnc3cc([N+](=O)[O-])ccc32)cc1` to `O=c1[nH]cnc2c1c(-c1ccccc1)cn2-c1ccccc1`, the “hERG current change (%, negative = inhibition) at 10uM” value rises from 1.35% to 12.1%.

Compared with `C[C@]12CCC(=O)C=C1CC[C@@H]1[C@@H]2C(=O)C[C@]2(C)C(=O)CC[C@@H]12`, `Cc1cc(=O)oc(C)c1C(=O)N[C@@H]1CCCCNC1=O` is lower in “hERG current change (%, negative = inhibition) at 10uM” value: 7.99% for the first, 7.72% for the second.

Compared with `O=C(N/N=C/c1ccccn1)C(O)c1ccccc1` (stereo not shown), `COC(C(=O)N/N=C(\C)c1ccc(C(C)(C)C)cc1)c1ccccc1` (stereo not shown) is higher in “hERG current change (%, negative = inhibition) at 10uM” value: 9.82% for the first, 13.1% for the second.

Compared with `Cn1c(=O)n(C)c2cc(N3CCOCC3)c(NC(=O)c3cccc(Cl)c3)cc21`, `COc1cccc2cc(C(=O)NCCN3CCOCC3)c(=O)oc12` is higher in “hERG current change (%, negative = inhibition) at 10uM” value: 5.25% for the first, 12.9% for the second.

Compared with `COc1ccc(NC(=O)C/C(C)=N/NC(=O)c2cnccn2)cc1`, `CCN(c1ccc(OC)cc1)S(=O)(=O)c1nnc(NC(=O)C2CCCCC2)s1` is lower in “hERG current change (%, negative = inhibition) at 10uM” value: 15.5% for the first, 12.2% for the second.

Going from `CC1(OC(=O)CCc2ccccc2)C(=O)C=C2C=C(c3ccc(C#N)cc3)N(CCN3CCOCC3)C=C2C1=O` (stereo not shown) to `COCCN1C=C2C(=O)C(C)(OC(=O)CCc3ccccc3)C(=O)C=C2C=C1c1ccc(C#N)cc1` (stereo not shown), the “hERG current change (%, negative = inhibition) at 10uM” value falls from -49.9% to -72.4%.

Going from `CC1(OC(=O)CCc2ccccc2)C(=O)C=C2C=C(c3ccc(C#N)cc3)N(C3CCCC3)C=C2C1=O` (stereo not shown) to `CC1(OC(=O)CCc2ccccc2)C(=O)C=C2C=C(c3ccc(C#N)cc3)N(C3CC3)C=C2C1=O` (stereo not shown), the “hERG current change (%, negative = inhibition) at 10uM” value falls from -49.7% to -51.7%.

Going from `CC1(OC(=O)CCc2ccccc2)C(=O)C=C2C=C(c3ccc(C#N)cc3)N(CCc3c[nH]c4ccccc34)C=C2C1=O` (stereo not shown) to `CC1(OC(=O)CCc2ccccc2)C(=O)C=C2C=C(c3ccc(C#N)cc3)N(Cc3ccccc3)C=C2C1=O` (stereo not shown), the “hERG current change (%, negative = inhibition) at 10uM” value falls from -7.98% to -51.9%.

Compared with `CCN(CC)CCCN1C=C2C(=O)C(C)(OC(=O)CCc3ccccc3)C(=O)C=C2C=C1c1ccc(C#N)cc1` (stereo not shown), `CC(C)OCCCN1C=C2C(=O)C(C)(OC(=O)CCc3ccccc3)C(=O)C=C2C=C1c1ccc(C#N)cc1` (stereo not shown) is lower in “hERG current change (%, negative = inhibition) at 10uM” value: -37.6% for the first, -71.3% for the second.

Going from `CC(C)CN1C=C2C(=O)C(C)(OC(=O)CCc3ccccc3)C(=O)C=C2C=C1c1ccc(C#N)cc1` (stereo not shown) to `C=CCN1C=C2C(=O)C(C)(OC(=O)CCc3ccccc3)C(=O)C=C2C=C1c1ccc(C#N)cc1` (stereo not shown), the “hERG current change (%, negative = inhibition) at 10uM” value falls from -26.9% to -28.8%.

First: CC1(OC(=O)CCc2ccccc2)C(=O)C=C2C=C(c3ccc(C#N)cc3)N(CC3CC3)C=C2C1=O (stereo not shown)
Second: CC1(OC(=O)CCc2ccccc2)C(=O)C=C2C=C(c3ccc(C#N)cc3)N(Cc3ccco3)C=C2C1=O (stereo not shown)
The “hERG current change (%, negative = inhibition) at 10uM” value of the first is lower: -44.6% for the first, -38.9% for the second.

Compared with `CC1(OC(=O)CCc2ccccc2)C(=O)C=C2C=C(c3ccc(C#N)cc3)N(CCc3ccccn3)C=C2C1=O` (stereo not shown), `CC1(OC(=O)CCc2ccccc2)C(=O)C=C2C=C(c3ccc(C#N)cc3)N(c3ccccc3)C=C2C1=O` (stereo not shown) is higher in “hERG current change (%, negative = inhibition) at 10uM” value: -51.8% for the first, 14.3% for the second.

First: C=CCOC(=O)C1=C(C)NC(=O)NC1c1ccc2c(c1)OCO2 (stereo not shown)
Second: O=C(NCc1ccc2c(c1)OCO2)C1CCCN(C(=O)c2ccc(Cl)cc2)C1 (stereo not shown)
The “hERG current change (%, negative = inhibition) at 10uM” value of the first is higher: -11.9% for the first, -34.4% for the second.

Compared with `CCOC(=O)N/N=C/C(Cl)=C/c1ccccc1`, `COc1ccccc1NC(=O)CCCC(=O)OCC(F)(F)C(F)F` is lower in “hERG current change (%, negative = inhibition) at 10uM” value: 0.407% for the first, -1.37% for the second.

Going from `CCOC(=O)c1c(S(=O)(=O)N2CCCC(C(=O)Nc3ccc(C)cn3)C2)c(C)n(C)c1C` (stereo not shown) to `COc1cccc(NC(=O)C2CCN(S(C)(=O)=O)CC2)c1`, the “hERG current change (%, negative = inhibition) at 10uM” value falls from 19.7% to -7.92%.

Going from `CCc1ccc(N=C2NC(=O)/C(=C/c3ccc(OCC(=O)O)cc3)S2)cc1` to `Cc1ccc(C(=O)Nc2ncc(Cc3ccc(F)cc3)s2)o1`, the “hERG current change (%, negative = inhibition) at 10uM” value falls from 14.6% to -2.85%.

Compared with `CCCCNC(=O)Cn1cnc([N+](=O)[O-])n1`, `O=C(CSc1nc(=O)n(CCCN2CCOCC2)c2c1CCC2)Nc1ccc([N+](=O)[O-])cc1` is lower in “hERG current change (%, negative = inhibition) at 10uM” value: 10.8% for the first, -60.4% for the second.

Going from `COc1ccc(CN2C=C3C(=O)C(C)(OC(=O)CCc4ccccc4)C(=O)C=C3C=C2c2ccc(C#N)cc2)cc1` (stereo not shown) to `COc1cccc(O)c1CN1CCC(C(=O)Nc2ccc(-c3cccc(C)c3)cc2)CC1`, the “hERG current change (%, negative = inhibition) at 10uM” value rises from -31.7% to -11.2%.

Compared with `CCOc1cccc(-c2cc(=O)[nH][nH]2)c1`, `COc1cccc(-c2cccc(NC(=O)C3CCN(CC4CCOC4)CC3)c2)c1` (stereo not shown) is lower in “hERG current change (%, negative = inhibition) at 10uM” value: 1.58% for the first, -53.2% for the second.

Going from `CC1CC(C)CN(c2nc(NCc3ccco3)nc(N)c2[N+](=O)[O-])C1` (stereo not shown) to `CC1CCCN(c2nc(NCc3ccco3)nc(N)c2[N+](=O)[O-])C1` (stereo not shown), the “hERG current change (%, negative = inhibition) at 10uM” value falls from -27.4% to -54.3%.

First: CC1CCN(c2nc(NCc3ccco3)nc(N)c2[N+](=O)[O-])CC1
Second: Cc1cccc(N2CCN(C(=O)c3ccc(CNc4c(N5CCC(C)CC5)c(=O)c4=O)cc3)CC2C)c1 (stereo not shown)
The “hERG current change (%, negative = inhibition) at 10uM” value of the first is lower: -11.9% for the first, -10.4% for the second.

Going from `CCN(c1cccc(C)c1)S(=O)(=O)c1ccc(-c2cc(C)no2)s1` to `CCN(CC)S(=O)(=O)c1cc(C(=O)Nc2cc(C)on2)c(Cl)cc1Cl`, the “hERG current change (%, negative = inhibition) at 10uM” value rises from 5.94% to 12.3%.

Going from `CC(=O)Nc1cccc(NC(=O)CSc2nc(=O)n(CCN3CCOCC3)c3c2CCC3)c1` to `CC(=O)c1cccc(NC(=O)CSc2nc(=O)n(CCN3CCOCC3)c3c2CCCC3)c1`, the “hERG current change (%, negative = inhibition) at 10uM” value falls from -2.96% to -11.2%.

Compared with `O=C(CSc1nc(=O)n(CCN2CCOCC2)c2c1CCCC2)Nc1ccc([N+](=O)[O-])cc1`, `O=C(CSc1nc(=O)n(CCCN2CCOCC2)c2c1CCCC2)Nc1cccc([N+](=O)[O-])c1` is lower in “hERG current change (%, negative = inhibition) at 10uM” value: -67.6% for the first, -67.7% for the second.

First: O=C(CSc1nc(=O)n(CCCN2CCOCC2)c2c1CCC2)Nc1ccc(F)cc1
Second: CC(=O)c1ccc(NC(=O)CSc2nc(=O)n(CCN3CCOCC3)c3c2CCC3)cc1
The “hERG current change (%, negative = inhibition) at 10uM” value of the first is lower: -39.5% for the first, -7.74% for the second.

Going from `CCC(C)NC(=O)c1cnn2c1NC(c1cccs1)CC2C(F)(F)F` (stereo not shown) to `O=C(Nc1cccc(Cl)c1)C1CCN(C(=O)c2cccs2)CC1`, the “hERG current change (%, negative = inhibition) at 10uM” value falls from -11.3% to -16.8%.

First: O=C(OCC(=O)N1CCCC1=O)c1cc(S(=O)(=O)N2CCOCC2)ccc1F
Second: O=C(COC(=O)c1cc(=O)[nH]c2ccccc12)Nc1ccc(Cl)cn1
The “hERG current change (%, negative = inhibition) at 10uM” value of the first is lower: -22.5% for the first, 6.92% for the second.

Going from `C/C(CCc1oc2ccc(Cl)cc2c1-c1ccc(C)o1)=N\O` to `CC(=O)c1cccc(CN2CCC(C(=O)Nc3ccc(-c4cccc(C)c4)cc3)CC2)c1`, the “hERG current change (%, negative = inhibition) at 10uM” value falls from 22.9% to 2.59%.

Going from `CC1(C)N([O-])C(c2cccs2)=C[N+]1=O` to `COc1cccc(NC(=O)C2CC2)c1`, the “hERG current change (%, negative = inhibition) at 10uM” value rises from -7.12% to 2.97%.

With `O=C(Nc1cccc(-c2cccc(Cl)c2)c1)C1CCN(CC2CCOC2)CC1` (stereo not shown) the “hERG current change (%, negative = inhibition) at 10uM” value was -77.2%.
